ALOX12 inhib: qHTS Assay for Inhibitors of 12-hLO (12-human lipoxygenase); Potency, µM (highest dose often 57.1 µM), hits mostly inhibitors; purified 12-hLO, xylenol orange hydroperoxide absorbance; 150,000 compounds, 0.12% hits; AID 1452, 2008; Polyunsaturated fatty acid lipoxygenase ALOX12 (Homo sapiens), P18054; active = well fitted inhibition curve with a large enough effect; inconclusive = small, poorly fitted or top-dose-only effect; note: nearly all actives have a fitted effect of over 55% in size
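Purified human 12hLO (150 nM final) was preincubated with compounds for 15 min at room temperature in 25 mM Hepes pH 7.0, 0.01% Triton X-100, then reacted with 40 uM arachidonic acid for 30 min. Hydroperoxide was detected with ferrous iron/xylenol orange.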
PNC assembly inh: High Content Assay for Compounds that inhibit the Assembly of the Perinucleolar Compartment | PC3M PTB-GFP, PNC prevalence imaging, 16 h; stronger effect = lower value | activity change (PNC), negative = inhibition, % at 10 µM | 140,000 compounds, 3.1% hits | AID 2417, 2010;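 active = readout at or below -70, meaning at least 70% loss of cells showing the perinucleolar compartment, a nuclear body marking cancer cells; inconclusive = readout between -30 and a set limit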
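PC3M cells stably expressing PTB-GFP, 750–1000 cells/well, treated 16 h at 37 °C with compound (23 nl of library stock), in duplicate. After paraformaldehyde fixation and Hoechst stain, imaged at 20x; PNC prevalence scored by image analysis.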
Lamin A splicing: qHTS Assay for Modulators of Lamin A Splicing. Potency, µM (titrated, usually from 46.1 µM), hits mostly inhibitors. HeLa LMNA splicing GFP/RFP minigene ratio, 48 h. 200,000 compounds, 0.01% hits; active = well fitted inhibition curve with a large enough effect in the signal ratio, with a control signal flat, not every such curve was filed as active; inconclusive = small, poorly fitted or top-dose-only effect, or effect the other way, or a change in a side signal; the % refers to the signal ratio
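S3 HeLa stable clones carrying a lamin A-EGFP splicing minigene plus DsRed2 were seeded at 600 cells/well in Opti-MEM with 2% FBS, pin-dosed and incubated 48 h at 37°C. Acumen cytometry (488 nm) gave the GFP/RFP total-intensity ratio.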
HPGD block: qHTS Assay for Inhibitors of HPGD (15-Hydroxyprostaglandin Dehydrogenase) | 15-hydroxyprostaglandin dehydrogenase [NAD(+)] (Homo sapiens), P15428 | purified HPGD, NADH fluorescence kinetic, PGE2 substrate | Potency, µM, actives largely listed as inhibitors | 150,000 compounds, 4.3% hits
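20 nM HPGD preincubated 15 min at room temperature with compound in 50 mM Tris-HCl pH 8, 0.01% Tween 20. Started with 1 mM NAD+ and 30 uM prostaglandin E2; NADH fluorescence (360/450 nm) read 5 times over 30-s intervals, last minus first.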
ALDH1A1 inh: qHTS Assay for Inhibitors of Aldehyde Dehydrogenase 1 (ALDH1A1); Purified ALDH1A1, NADH fluorescence, propionaldehyde substrate; 220,000 compounds, 7.3% hits; Potency, µM (titrated, usually from 75.3 µM), actives largely listed as inhibitors; AID 1030, 2008; Aldehyde dehydrogenase 1A1 (Homo sapiens), P00352
Target sequence (P00352 whole entry, looked up): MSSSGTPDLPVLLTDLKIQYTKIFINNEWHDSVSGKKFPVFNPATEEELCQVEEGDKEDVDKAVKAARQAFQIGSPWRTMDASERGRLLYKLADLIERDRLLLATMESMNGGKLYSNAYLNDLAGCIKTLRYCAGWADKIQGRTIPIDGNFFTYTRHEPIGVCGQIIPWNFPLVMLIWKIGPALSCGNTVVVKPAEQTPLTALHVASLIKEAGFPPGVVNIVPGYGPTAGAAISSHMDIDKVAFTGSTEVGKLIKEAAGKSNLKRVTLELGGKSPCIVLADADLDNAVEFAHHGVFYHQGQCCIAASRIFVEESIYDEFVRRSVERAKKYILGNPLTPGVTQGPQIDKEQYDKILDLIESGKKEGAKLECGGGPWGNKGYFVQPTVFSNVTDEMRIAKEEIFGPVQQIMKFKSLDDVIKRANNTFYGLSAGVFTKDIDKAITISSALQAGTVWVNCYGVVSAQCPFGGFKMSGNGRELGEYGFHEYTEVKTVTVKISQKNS
A number is an active result; . = inactive; ? = inconclusive; / = no result given; [ ] = dose if it differs, or a comment. The list is not random: actives were taken first. Their share in the collection is about 10%. Unless noted, calls come from the whole dose curve; as a rule, active = well fitted inhibition curve with a large enough effect (not every such curve was filed as active); inconclusive = small, poorly fitted or top-dose-only effect, or another doubt; inactive = no such curve, though single readings can be large or run the other way.

SMILES	ALOX12 inhib	PNC assembly inh	Lamin A splicing	HPGD block	ALDH1A1 inh
CCC(=O)NC(=S)Nc1ccc(NC(=O)c2ccco2)cc1	/	/	?	/	.
Cn1c(=O)n2n(c1=O)[C@H]1[C@H](O)[C@H]3O[C@@H]3/C(=N/OC[C@@H](O)COCc3ccco3)[C@@H]1CC2	/	/	/	/	.[13.5 µM]
CC1(C)CC(=O)c2sc(NC(=O)CN3CCOCC3)nc2C1	.	.	.	.	20µM
C1CCCNCC1	.	/	/	.	22.4µM
CSc1ncccc1C(=O)OCc1ccccc1	.	.	.	.	.
N/C(=N\OC(=O)N1c2ccccc2Sc2ccccc21)c1ccccc1	.	?	?	18µM	.
OCCC1CN(Cc2cnc(-c3cccc4ccccc34)nc2)CCN1C1CCCCC1 (centres undefined)	/	/	.	/	.
CC(C)CC(=O)/C(=C\c1ccc(Cl)cc1Cl)n1cncn1	.	.	?	?	22µM
O=C(Nc1ccccc1C(F)(F)F)c1cc(-c2ccccc2O)on1	.	-100	.	.	.
Clc1ccc(-c2nnc(-c3ccc(Br)cc3)c(N3CCSCC3)n2)cc1	.	.	.	.	.
O=Cc1ccc(OC(=O)c2cc(Cl)nc3ccccc23)cc1	.	.	.	.	14µM
COc1ccc(CCNC(=O)c2ccc3c(c2)nc2n3CCOC2)cc1OC	/	/	.	/	/
CCCCCCCCc1nc(=S)[nH][nH]1	.	.	.	16µM	13µM
Cc1c(Cl)cccc1NC(=O)c1cnc2sc(N3CCCC3)nn2c1=O	/	/	.	/	/
Cc1sc2nc(N3CCOCC3)[nH]c(=O)c2c1-c1ccccc1	.	?	.	.	.
O=C(Nc1cccnc1)c1ccc2nc(-c3ccccc3)c(-c3ccccc3)nc2c1	/	/	.	/	18µM
Clc1ccccc1-c1nc(-c2ccccc2)n[nH]1	.	?	.	25µM	.
O=C(NNS(=O)(=O)c1ccc2ccccc2c1)C1CCN(Cc2ccccc2)CC1	.	.	.	.	.
C/C(N)=C(/C#N)C(=O)CSc1nc2ccccc2c(=O)n1-c1ccccc1C	.	.	.	.	28.2µM
CC1CCN(CCNC(=O)c2ccc(NC(=O)C3CCCO3)cc2)CC1 (centres undefined)	.	.	.	.	.
O=C(CCc1ccc(O)c(O)c1)NNC(=S)Nc1ccc(Br)cc1Cl	/	/	?	/	25µM
S=C(NCc1cccnc1)Nc1cccc2ccccc12	.	.	?	.	5µM
COC(=O)[C@@]1(Cc2ccccc2)[C@H]2c3cc(C(=O)N(C)C)n(Cc4ccc(O)c(OC)c4)c3C[C@H]2CN1C(=O)c1ccccc1	.	/	/	.	.
O=C(NC(=S)N1CCCCCC1)c1ccccc1Cl	/	/	/	/	.
COc1ccc(CC(=O)c2c(O)cc(O)cc2O)cc1OC	.	.	.	32µM	.
SMILES	ALOX12 inhib	PNC assembly inh	Lamin A splicing	HPGD block	ALDH1A1 inh
COc1ccc(-c2csc(NC(=O)C3CCCO3)n2)cc1 (centres undefined)	.	.	?	?	22µM
Cc1cc(C)cc(-n2ccn(CC(=O)Nc3ccccc3F)c(=O)c2=O)c1	/	/	.	/	/
Cc1ccc(/C=C/c2onc(C)c2S(=O)(=O)N2CCC(C(=O)NCc3ccc(OC(C)C)cc3)CC2)cc1	/	/	.	/	/
S=C(NCCc1ccccc1)Nc1cccc2cnccc12	/	/	?	/	20µM
NC(=O)c1cc(N2C(=O)C=CC2=O)ccc1Cl	.	.	?	7.9µM	0.79µM
Cc1nn(Cc2ccccc2)c2c1C(c1cccnc1)C(C#N)=C(N)O2 (centres undefined)	.	.	.	.	7.9µM
CC(=O)Nc1c(C(=O)N2CCCCCC2)cnn1-c1ccccc1Cl	.	.	.	14µM	.
Cc1ccc(/C=N/NC(=O)c2cccs2)o1	.	-83	.	.	.
CCn1c(SCC(=O)N2CCN(c3ccc(F)cc3)CC2)nc2ccccc2c1=O	.	.	.	.	25µM
CC1CCN(C(=O)CSc2nc3[nH]ncc3c(=O)[nH]2)CC1	.	?	.	.	11.2µM
Oc1c(Cl)cc(CN(Cc2cc(Cl)c(O)c(Cl)c2)C2CCCCC2)cc1Cl	.[11.4 µM]	/	/	.	.[13.5 µM]
CCCCCCCCCCCCCCCCCC(=O)NC[C@@H](COP(=O)([O-])OCC[N+](C)(C)C)OCC	.	/	/	/	/
COc1ccc(C(=O)c2ccc(Cl)cc2Cl)cc1	.	.	.	.	.
O=C(Nc1ccon1)c1ccc(N2CCCCC2)c([N+](=O)[O-])c1	/	/	/	/	13µM
C[C@@H]1/C(=N/O)CC2C[C@@H]1C2(C)C	.	/	.	.	11µM
O=C(CSc1nc2ccccc2s1)c1sc2sc3ccccc3[n+]2c1O	.[11.4 µM]	/	/	?	.[13.5 µM]
COc1ccc(S(=O)(=O)NCCSCc2ccccc2C)cc1Br	.	.	.	28µM	25µM
COc1ccc(C(=O)CSc2nncn2C)cc1	.	.	.	.	?
C[C@@]12CCC(=O)C=C1CC[C@H]1[C@@H]2[C@@H](O)C[C@]2(C)[C@@H]1CC[C@@]2(O)C(=O)CO	.[11.4 µM]	/	/	/	/
CC(=O)CSc1nnc2[nH]c(=O)cc(N)n12	/	/	.	/	/
COCCN1Cc2cc3cc(C)ccc3nc2SC1=Nc1ccc(OC)cc1	/	/	.	/	.
CCCOc1ccc([N+](=O)[O-])cc1C1NC(=S)NC(c2ccccc2)=C1C(=O)OCC (centres undefined)	?	.	.[0.0737 µM]	.	?
Cc1c(C(=O)N2CCCCC2)sc(NC(=O)C(C)C)c1C#N	.	.	.	12.6µM	.
Cc1cccc(CNC(=O)CN2CC(C)Sc3ccccc32)c1 (centres undefined)	/	/	.	/	/
Cc1ccc2cc3cc(C(=O)NCCN4CCOCC4)oc3nc2c1	.	-100	.	?	?
SMILES	ALOX12 inhib	PNC assembly inh	Lamin A splicing	HPGD block	ALDH1A1 inh
CC1CCCCN1S(=O)(=O)c1ccc2[nH]c(=O)cc(C(=O)NCCc3ccc(Cl)cc3)c2c1 (centres undefined)	/	/	.	/	/
COC(=O)NC(CC(C)=O)c1ccccc1 (centres undefined)	/	/	/	/	.[13.5 µM]
CC1(C)Cc2c(c(-c3ccccc3)[nH]c(=O)c2C#N)CS1	.	.	.	?	28µM
CCC(=O)Nc1ccc(NC(=O)CSc2nc3cc4c(cc3cc2C)CCC4)cc1	.	.	.	.	11µM
CCCCOC(OCCCC)[C@H](O)CSc1ccc2ccccc2c1	/	/	/	/	.[13.5 µM]
Fc1ccccc1CSc1ccc(-c2ccco2)nn1	/	/	/	/	28µM
COc1ccccc1NC(=O)C1=C(C)Nc2c(C(=O)Nc3cccc(C)c3)cnn2C1c1ccccc1Cl (centres undefined)	/	/	.	/	/
Cc1ccccc1NC(=O)/C=C/c1cccs1	/	/	.	/	.
